Hit rate of the full screen: of about 410,000 compounds, about 5,100 (1.2%) were called active. Where a call stands in place of a potency, no number is given. Roughly 8% stayed inconclusive and do not appear here. The call rests on the fitted dose curve; tested in HEK293T cells. This excerpt belongs to a sample that is enriched for actives.

In PubChem BioAssay AID1159524 (National Center for Advancing Translational Sciences (NCATS), 2015) one finds Potency data, which are given here for 100 molecules.
Potency means the concentration at half of the fitted maximal effect.

This assay can be described thus: High Throughput Screening for Foot and Mouth Disease Virus Antivirals. Further: read-out not given here; nearly all actives have a fitted effect of over 45% in size. The settings on record: FMDV antiviral cell-based qHTS; series mostly up to 57.9 µM.
In the case of `O=C1c2ccccc2C(=O)N1CCC#Cc1ccc2cc(C3(O)CCCCC3)oc(=O)c2c1`, the Potency is 39.8 µM (active).

As for `CCCC(=O)Nc1ccc(C(=O)N/N=C/c2ccc[nH]2)cc1`, the Potency was 28.2 µM (active).

For the molecule `COc1ccc2c3c1OC1CC(O)C=C[C@@]31CCN(C)C2` (stereo not given in full), the Potency result was “inactive”.

As for `CCNCCCNCCCNCCCNCC`, the Potency result was “inactive”.

Consider `Cn1cc(-c2nc3cnc(N4CCNCC4)nc3n(CCc3ccccc3)c2=O)c2ccccc21`, for which the Potency result is “inactive”.

On to `CN(C)C(=O)c1ccc(-c2cncnc2Nc2ccccc2)cc1`, for which the Potency entry is “inactive”.

As to `CN(C)C(=O)[C@@H]1C[C@@H](Sc2nc3ccccc3[nH]2)CN1Cc1ccc(Cl)cc1`, the Potency result was “inactive”.

Turning to `CC(C)CNC(=O)C1CCCN(S(=O)(=O)c2ccc(-n3cnnn3)cc2)C1` (stereo not given), the Potency result was “inactive”.

As for `CCOc1ccc(CNC(=O)c2cccc(Nc3nc4ccccc4n4nnnc34)c2)cc1OC`, the Potency is 7.08 µM (active).

Regarding `O=C(Nc1ccccc1)N[C@H]1C[C@H](C(=O)O)Nc2cc(Cl)cc(Cl)c21`, the Potency result is “inactive”.

`Cn1c(=O)c2c(nc(OCc3cccnc3)n2Cc2ccccc2)n(C)c1=O`: the Potency entry was “inactive”.

For the molecule `CCN1CCN(c2ncc3c(n2)CC(c2ccccc2O)CC3=O)CC1` (stereo not given), the Potency result is “inactive”.

`COc1ccc(CNC(=O)COC(=O)c2c(C)nn(-c3ccccc3)c2C)cc1OC`: the Potency was 39.8 µM (active).

Regarding `CCc1nc(SCC(=O)Nc2ccccc2OC)n[nH]1`, the Potency result is “inactive”.

`COc1cccc(CC(=O)Nc2nc(-c3ccc(OC)c(OC)c3)cs2)c1`: the Potency is 35.5 µM (active).

As to `CS(=O)(=O)N1CCC2(CC1)CN(Cc1cc(C(F)(F)F)cc(C(F)(F)F)c1)C2`, the Potency result is “inactive”.

In the case of `Cc1ccc(S(=O)(=O)c2nc(-c3ccco3)oc2SCC(=O)Nc2ccc(F)cc2)cc1`, the Potency result is “inactive”.

In the case of `O=C(O)C[C@@H]1NC(=O)[C@H](Cc2ccccc2)NC1=O`, the Potency result was “inactive”.

In the case of `CC(=O)Nc1ccccc1-c1nc(CNC(=O)c2ccc(Cl)cc2)c(C)o1`, the Potency result is “inactive”.

Consider `O=P(O)(O)C(O)c1ccc2ccccc2c1` (stereo not given), for which the Potency result is “inactive”.

For `COc1ccc(Nc2cc(C(=O)NCCCN(C)c3ccccc3)c3ccccc3n2)c(OC)c1`, the Potency entry is “inactive”.

Consider `CCCCNS(=O)(=O)CCNCc1ccccc1OC`, for which the Potency entry is “inactive”.

Regarding `Cn1c(=O)c2c(nc(NCCc3ccccc3)n2Cc2ccccc2)n(C)c1=O`, the Potency is 14.1 µM (active).

For the molecule `CC(C)NC[C@H](O)c1ccc2ccccc2c1`, the Potency result was “inactive”.

Regarding `CCN(CCCCOC(=O)c1ccc(OC)c(OC)c1)C(C)Cc1ccc(OC)cc1` (stereo not given), the Potency result was “inactive”.

As for `CCOC(=O)C1C(=O)C=C(c2ccc(OC)cc2)CC1c1ccco1` (stereo not given), the Potency result was “inactive”.

Take `COc1ccc(-c2nc3cnc(N(C)C)nc3n(Cc3cccs3)c2=O)cc1`: the Potency result was “inactive”.

As to `COc1ccccc1C(=O)Nc1c(C(=O)Nc2ccc(C)cc2)oc2ccccc12`, the Potency result is “inactive”.

`COc1cccc(N2CCN(C(=O)Nc3ccc4c(c3)NC(=O)CO4)CC2)c1`: the Potency entry is “inactive”.

For the molecule `CCCCNC(=O)c1ccc2c(c1)NC(=O)C(C(C)C)N2` (stereo not given), the Potency entry was “inactive”.

In the case of `COc1cc(=O)n2c(c1C(=O)N(C)Cc1nonc1C)CCN(C(=O)c1ccc(C)cc1C)CC2`, the Potency result is “inactive”.

Consider `O=C(NC(c1ccc(-c2ccccc2)cc1)c1cnccn1)C1CCN(CCOc2ccc(Cl)cc2Cl)CC1` (stereo not given), for which the Potency was 35.5 µM (active).

Regarding `COc1ccc(-c2cc(C(=O)Nc3sc4c(c3C(N)=O)CCCC4)no2)cc1`, the Potency result is “inactive”.

As to `CN(C)C1=NC[C@H](Cc2ccccc2)N1CCc1ccc(F)cc1`, the Potency result is “inactive”.

With `C/C=C1\C2C=C(C)CC1(N)c1ccc(=O)[nH]c1C2` (stereo not given), the Potency entry is “inactive”.

As to `CC1(C(=O)NS(=O)(=O)c2ccccc2)CCN1C(=O)C/C=C/c1ccccc1` (stereo not given), the Potency result is “inactive”.

Turning to `COc1ncc2nc(-c3ccc(Cl)cc3)c(=O)n(C)c2n1`, the Potency entry is “inactive”.

With `O=C(NCc1ccccc1)C(=O)NCC(c1ccco1)S(=O)(=O)c1ccc(Cl)cc1` (stereo not given), the Potency is 31.6 µM (active).

As to `CCC(=O)N1CCc2cc(S(=O)(=O)NC(Cc3ccccc3)C(=O)NCc3ccc(C)cc3)ccc21` (stereo not given), the Potency entry is “inactive”.

On to `COc1cc2c(cc1OC)CC1(CCCCC1)N=C2`, for which the Potency entry was “inactive”.

Consider `O=C(Cc1ccc(Cl)cc1)NCC(c1cccs1)S(=O)(=O)c1ccc(Cl)cc1` (stereo not given), for which the Potency result is “inactive”.

On to `C=CCSSCC=C`, for which the Potency result was “inactive”.

As to `COc1cccc(CNC(=O)c2ccc3c(Cl)c4c(nc3c2)CCCC4)c1`, the Potency result is “inactive”.

`C=C1C(=O)C23C(O)C1CCC2[C@]12COC3(O)C(O)C1C(C)(C)CC[C@H]2O` (stereo not given in full): the Potency was 28.2 µM (active).

`CC(=O)Oc1c2c(c3c(c1CC=C(C)C)O[C@@]14C(=CC5CC1C(C)(C)OC4(C/C=C(\C)C(=O)O)C5=O)C3=O)OC(C)(CCC=C(C)C)C=C2` (stereo not given in full): the Potency is 20 µM (active).

Consider `O=C(Nc1ccc(F)cc1)C1CCCN(S(=O)(=O)c2ccc(-n3cnnn3)cc2)C1` (stereo not given), for which the Potency entry was “inactive”.

In the case of `COc1ccc(OCCCn2c(C)nc3cc(C)c(C)cc32)cc1`, the Potency entry is “inactive”.

`CC(=O)OC1C2CCC3C1(CC(O)[C@@]1(O)[C@@H](CC(O)C1(C)C)[C@]3(C)O)C[C@@]2(C)O` (stereo not given in full): the Potency entry is “inactive”.

As for `COc1ccc(CC(=O)Nc2nc(-c3ccc(F)c(F)c3)cs2)cc1OC`, the Potency was 17.8 µM (active).

`COc1cccc(C(=O)NC(=O)Nc2nc(C)cc(C(F)(F)F)n2)c1`: the Potency entry was “inactive”.

As to `C/C(CCc1ccccc1)=N\NC(=O)c1ccc(CN2CCOCC2)cc1`, the Potency result was “inactive”.

As to `CC(=O)c1c(C)[nH]c(C(=O)OCC(=O)NCCC(C)C)c1C`, the Potency entry was “inactive”.

As to `O=C(O)c1cc(S(=O)(=O)N(Cc2ccccc2)c2ccccc2)ccc1Cl`, the Potency result was “inactive”.

For `COc1cc2c(cc1O)C(SC)=NC(C)(C)C2`, the Potency was 20 µM (active).

For `Cc1ccc(C)c(OCC(=O)Nc2sc3c(c2C#N)CCCC3)c1C`, the Potency entry is “inactive”.

Consider `COc1ccc(N2CCN(C(=O)CSc3nnc4ncccn34)CC2)cc1`, for which the Potency result is “inactive”.

For `O=c1c(CCc2ccccc2)nc2cncnc2n1C1CC1`, the Potency entry is “inactive”.

Consider `CN(C)S(=O)(=O)c1ccc(C(=O)NCC(C)(C)N2CCOCC2)cc1`, for which the Potency entry is “inactive”.

For the molecule `O=C(COC(=O)c1ccccc1)c1ccc2c(c1)OCCO2`, the Potency is 12.6 µM (active).

Turning to `O=c1oc2ccccc2c(O)c1C(c1ccccc1O)c1c(O)c2ccccc2oc1=O`, the Potency entry is “inactive”.

As to `COc1ccc(CCNC2=C(Cl)C(=O)N(Cc3ccccc3)C2=O)cc1OC`, the Potency was 25.1 µM (active).

In the case of `CCOC(=O)c1c(-c2ccc(OC)cc2)oc2ccc(OCc3ccc(C(=O)OC)cc3)cc12`, the Potency entry was “inactive”.

For `CC1=C/C(=N\OS(=O)(=O)c2ccccc2)C=CC1=O`, the Potency was 15.8 µM (active).

With `CSc1ccc(C2C(C(=O)Nc3ccccc3)=C(C)Nc3nc4ccccc4n32)cc1` (stereo not given), the Potency entry is “inactive”.

Turning to `O=C(NCc1cccnc1)c1ccc(CS(=O)(=O)c2ccc(Br)cc2)o1`, the Potency entry was “inactive”.

In the case of `Cc1c(Cl)cccc1NC(=O)c1noc2c1CCCC2`, the Potency entry is “inactive”.

Take `COc1ccc(CN2CCOc3c(cc(-c4ncc(C(F)(F)F)cc4Cl)cc3OCC3CCCO3)C2)c(O)c1` (stereo not given): the Potency entry was “inactive”.

As for `Cc1cc(-c2ccnc(-n3ncc(C(=O)NC(C)(C)CO)c3C3CC3)n2)c(C)s1`, the Potency entry is “inactive”.

For `COc1cc(C)c(CN2CCc3nnc(C(C)NC(=O)c4cccnc4)n3CC2)cc1C` (stereo not given), the Potency entry was “inactive”.

Regarding `Cc1ccc(-c2nnc(SCc3ccccc3C)o2)cc1`, the Potency result was “inactive”.

With `CN1/C(=C\C=C2\N=C(c3ccc(F)cc3)OC2=O)C(C)(C)c2ccccc21`, the Potency entry is “inactive”.

For the molecule `COc1ccc(C2=Nn3c(nnc3-c3ccccc3OC)SC2)cc1OC1CCCC1`, the Potency was 14.1 µM (active).

Turning to `COc1cc(C2c3c(oc4ccccc4c3=O)C(=O)N2c2nc(C)c(C)s2)ccc1O` (stereo not given), the Potency entry is “inactive”.

Regarding `COCCNc1ccnc(-c2cccc(NS(C)(=O)=O)c2)n1`, the Potency entry is “inactive”.

For `CC(C)NC(=O)N1CCCC2(CCN(C(=O)c3cccn3C)CC2)C1`, the Potency result was “inactive”.

For the molecule `COc1cc2nc(NCC(C)c3ccccc3)n3nc(-c4ccccc4)nc3c2cc1OC` (stereo not given), the Potency result is “inactive”.

For the molecule `CCCN(CCC)CCCNC(=O)Cn1cc2c(n1)-c1c(oc(C(=O)N3CCCC3)c1C)CC2`, the Potency entry was “inactive”.

Regarding `O=C(Nc1ccc(CSc2ccccc2)cc1)c1ccc(CN2CCOCC2)cc1`, the Potency is 5.01 µM (active).

For the molecule `CC(=O)N1CCC2(CC1)CCN(c1ccncc1)CC2`, the Potency entry is “inactive”.

Regarding `O=C(O)CCc1cccnc1`, the Potency entry is “inactive”.

Regarding `CC(C)(CNC(=O)c1ccc(Cl)c(S(=O)(=O)N2CCc3ccccc3C2)c1)N1CCOCC1`, the Potency was 12.6 µM (active).

On to `COc1ccc(OC)c(-c2csc(-c3c(N)c(C(=O)c4ccccc4)n4ccccc34)n2)c1`, for which the Potency result is “inactive”.

With `Cc1nnc2n1N=C(c1ccc3c(c1)NC(=O)CO3)CS2`, the Potency entry is “inactive”.

For the molecule `CC(=O)c1ccc(F)c(-c2cc(C)cc3c2OC(CNC(=O)Cc2c[nH]c4ccccc24)C3)c1` (stereo not given), the Potency entry is “inactive”.

As for `Cn1c(=O)c([N+](=O)[O-])c(Oc2ccccc2)c2ccccc21`, the Potency was 28.2 µM (active).

As to `Cc1sc2ncnc(N3CCC(C(=O)NNC(=O)c4ccc(F)cc4)CC3)c2c1C`, the Potency is 20 µM (active).

As for `Nc1ncnc2c1ncn2C1CC(O)C(CO)O1` (stereo not given), the Potency entry was “inactive”.

For the molecule `CC1CN(Cc2nc3c(c(=O)n(C)c(=O)n3C)n2Cc2cccc(Cl)c2)CC(C)O1` (stereo not given), the Potency entry was “inactive”.

`COc1ccccc1Cc1c(-c2ccc(Cl)cc2)nc2c3ccccc3ccn12`: the Potency entry was “inactive”.

Regarding `NCCC(=O)c1ccccc1N`, the Potency entry was “inactive”.

Take `O=c1c(NCc2cccs2)nccn1-c1ccccc1`: the Potency entry is “inactive”.

On to `Cc1ccc(S(=O)(=O)c2c(Nc3cccc(Cl)c3)sc(C(=O)c3ccc4c(c3)OCO4)c2N)cc1`, for which the Potency entry was “inactive”.

In the case of `COc1ccc(CCNC(=O)c2c3c(nc4ccccc24)C(=O)N(C2CCCCC2)C3)cc1OC`, the Potency entry is “inactive”.

In the case of `O=C(c1cccc(F)c1)N1CCC2(CCCN(Cc3ccncc3)C2)CC1`, the Potency entry was “inactive”.

Consider `Fc1ccc(-c2csc(-c3ccc(C4SCCS4)cc3)n2)cc1F`, for which the Potency entry is “inactive”.

Turning to `Cc1cccc(CNc2cc(-c3ccccc3Cl)ncn2)c1`, the Potency entry is “inactive”.

In the case of `Cc1cc(Nc2cccc(C(F)(F)F)c2)nc2ccc(NC(=O)c3ccc(=O)[nH]c3)cc12`, the Potency entry is “inactive”.

`COc1cccc(-c2ccc(O)c(CNC3CN4CCC3CC4)c2)n1` (stereo not given): the Potency result was “inactive”.

Consider `Cn1cnc(C(F)(F)F)c1-c1ccc([N+](=O)[O-])cc1`, for which the Potency entry is “inactive”.

As to `CCN(CCCNC(=O)CSc1cc(=O)n(C)c2cc(Cl)ccc12)c1cccc(C)c1`, the Potency entry is “inactive”.
